AMA1-RON2 inh – qHTS for Inhibitors of AMA1-RON; Towards Development of Antimalarial Drug Lead: Primary Screen; Plasmodium falciparum AMA1 (3D7) - RON2 peptide interaction; AlphaScreen AMA1-biotinylated RON2 peptide binding; Potency, µM (series often up to 58.2 µM), most hits filed as inhibitors; actives 0.2% (n = 360,000); AID 720542, 2013; note: nearly all actives have a fitted effect of over 45% in size
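AMA1 (3D7) with his tag at 25 nM final met compounds first, then biotinylated RON2 peptide at 25 nM; detection used donor plus acceptor beads, 10 µg/mL apiece, read by AlphaScreen after 30 min at room temperature.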
Pf growth 96h – Primary qHTS for delayed death inhibitors of the malarial parasite plastid, 96 hour incubation; P. falciparum luciferase reporter growth, 96 h; Potency, µM (highest dose often 28.7 µM), actives largely listed as inhibitors; actives 6.9% (n = 320,000); AID 504834, 2011
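Erythrocytes infected with luciferase-expressing P. falciparum were dispensed at 2% hematocrit and 0.05% parasitemia (final), then incubated with compounds 96 hours at 37 C in 5% CO2. Luminescence after detection reagent addition reported growth.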
SARS PLpro yeast – qHTS of Yeast-based Assay for SARS-CoV PLP | S. cerevisiae expressing SARS-CoV PLpro, growth rescue | Potency, µM (top dose mostly 32.9 µM), actives largely listed as activators | actives 0.19% (n = 330,000) | AID 485353, 2010; calls by dose curve; note: nearly all actives have a fitted effect of over 55% in size
HCV inhibitor – qHTS Assay for Inhibitors of Hepatitis C Virus (HCV); Potency, µM (doses to about 41.8 µM), hits mostly inhibitors; actives 3.4% (n = 340,000); Huh7.5.1 HCVcc-Cre infection, luciferase reporter, 44 h
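Cells (1,000/well) were plated 4 h before compound, then infected with HCVcc-Cre virus (~0.5 moi). After 44 h further culture, infection was read as luciferase luminescence following a 15 min substrate incubation at room temperature.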
NS1 function inh – qHTS Assay for Inhibitors of Influenza NS1 Protein Function; Potency, µM (doses to about 46.1 µM); AID 2326, 2010; actives 0.4% (n = 270,000); calls by dose curve; note: actives are rising curves; nearly all actives have a fitted effect of over 50% in size
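S. cerevisiae expressing influenza A NS1, grown in glucose, washed, then diluted 1:100 into pH 6.0 -URA galactose medium with 23 nl compound. Growth recovery read as OD600; NS1-free strain serves as control.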
Pf growth 48h – Primary qHTS for delayed death inhibitors of the malarial parasite plastid, 48 hour incubation. Potency, µM (titrated, usually from 28.7 µM), hits mostly inhibitors. actives 5.9% (n = 310,000). AID 504832, 2011. P. falciparum luciferase growth in erythrocytes, 48 h
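Parasite viability was followed by luminescence of a genomically integrated firefly luciferase. Cultures held 0.1% parasitemia at 2% hematocrit (final), incubated under 5% CO2 at 37 C.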
Numbers stand for hits; – = inactive; ? = inconclusive; · = no result given; ! = not active in a repeat; [ ] = another dose, or the depositor's remark. Compounds with a hit are over-represented: about 12% of the library has one in this group of screens. Unless noted, calls come from the whole dose curve; as a rule, active = well fitted curve in the direction sought with a large enough effect; inconclusive = small, poorly fitted or top-dose-only effect, or another doubt; inactive = no such curve, though single readings can be large; an effect the other way counts as inactive or inconclusive.

SMILES	AMA1-RON2 inh	Pf growth 96h	SARS PLpro yeast	HCV inhibitor	NS1 function inh	Pf growth 48h
CC[N+](C)(CC)CCC(c1ccccc1)C1CCCCC1 (stereo not given)	–	?	–	–	–	6.6µM
CS(=O)(=O)N(CC(=O)NCCC1=CCCCC1)c1ccc2c(c1)OCO2	–	–	–	–	–	4.1µM
COCCn1c(=O)c2c(nc3n2CC(C)CN3Cc2ccccc2)n(C)c1=O (stereo not given)	–	?	–	–	–	?
S=C(Nc1ccc(Br)cc1Cl)N1CCN(c2ccccn2)CC1	–	?	–	–	–	–
Cc1ccn2c(-c3csc(NCc4ccccc4)n3)c(C)nc2c1	–	–	–	10µM	–	13µM
C[N+]1(C)CCO[C@](O)(c2ccccc2)C1	·	·	·	·	–	·
Cc1cccc(NC(=O)CN2C(=O)N/C(=C/c3cc(C)n(-c4ccncc4)c3C)C2=O)c1	–	?	–	–	–	–
Cc1ncc(CN2CCCC(C(=O)c3sccc3C)C2)s1 (stereo not given)	–	12µM	–	–	–	–
COc1ccc(NC(=O)c2ccc3c(c2)OCO3)cc1Cl	–	–	–	–	–	–
CCN(CC)C[C@@H](O)c1ccc2ccc3ccccc3c2c1	·	·	·	·	–	·
COc1ccccc1C(=O)NC(=O)COC(=O)c1nc(Cl)ccc1Cl	–	–	–	–	·	–
CCOc1ccc(CC(=O)Nc2c(C(N)=O)oc3ccccc23)cc1OCC	–	12µM	–	–	–	?
O=C1C(=C2CCc3ccccc32)Cc2ccccc21	–	·	·	–	·	·
COC(=O)CC/C(O)=C1\C(=O)CC(C)(C)CC1=NCCc1nc2ccccc2[nH]1	–	?	–	–	·	–
c1csc(CCNc2ncnc3sc4c(c23)CCC4)c1	–	?	–	7.9µM	–	·
c1ccc(Cn2c3ccccc3c3nnc(SCCN4CCCCC4)nc32)cc1	–	?	–	–	–	9.28µM
Cc1ccc(S(=O)(=O)/N=C(/c2ccc(F)cc2)N2CCCCC2)cc1	–	?	–	–	–	–
CCN1CCN(c2nc(-c3ccccn3)nc3ccccc23)CC1	–	?	–	–	–	?
Cc1sc2nc(CSc3ccccc3)nc(N3CCN(C)CC3)c2c1C	–	–	–	?	–	–
CCOc1cc(/C=N/Nc2nc(N3CCCC3)nc(N3CCCC3)n2)ccc1O	–	?	–	?	–	?
C=CCNc1nc(N)c([N+](=O)[O-])c(Nc2cccc(Cl)c2)n1	–	–	–	2.8µM	–	?
CCN(CC)C(=O)Oc1ccc2oc(=O)cc(-c3cc4cccc(OC)c4o3)c2c1	–	–	–	11µM	–	–
COc1ccc([N+](=O)[O-])cc1C(=O)Nc1ccc(Cc2ccncc2)cc1	–	–	–	–	–	–
COc1ccc(NC(=S)N2CCCC(c3nc4ccc(C)cc4[nH]3)C2)c(OC)c1 (stereo not given)	–	–	–	?	–	–
Cc1cc(Cl)ccc1NC(=S)N(CCCN1CCOCC1)Cc1cccs1	–	12µM	–	–	–	?
SMILES	AMA1-RON2 inh	Pf growth 96h	SARS PLpro yeast	HCV inhibitor	NS1 function inh	Pf growth 48h
COc1ccc(N2CCN(C(c3cccs3)C(C)NC(=O)C(=O)N3CCCCC3)CC2)cc1 (stereo not given)	–	11.7µM	–	–	–	?
O=C(O[C@@H]1OC2COC(=O)c3cc(O)c(O)c(O)c3-c3c(cc(O)c(O)c3O)C(=O)O[C@@H]([C@H]1O)[C@@H]2O)c1cc(O)c(O)c(O)c1	2.5µM	–	13µM	?	–	–
OCC1(CO)COC(CCc2ccccc2)=N1	–	–	–	–	–	–
CN1CCN(c2ccc(S(=O)(=O)C(F)(F)F)cc2[N+](=O)[O-])CC1	–	?	–	–	–	–
Cc1ccccc1C(=O)NC1CCN(CC(=O)NCc2ccccc2)CC1	–	–	–	–	–	–
COc1ccc(N2CCN(C(=O)c3oc4ccccc4c3NC(=O)Cc3ccc(OC)c(OC)c3)CC2)cc1	?	–	–	?	–	?
Cc1ccc2nc(-c3ccncc3)cc(-c3ccccc3)c2c1	–	9.3µM	–	11µM	–	10µM
O=C(Nc1ccc(Cl)cc1)NC1CCCC1Cc1ccco1 (stereo not given)	–	?	–	–	–	10µM
Cc1cc(O)c(C=O)c2c1C(=O)Oc1c(CO)c(O)c3c(c1O2)C(O)OC3=O (stereo not given)	1.1µM	–	–	–	–	–
Cc1cc(=O)[nH]c(N/N=C/c2c(C)nn(-c3ccccc3)c2C)n1	–	–	–	–	·	11.7µM
O=C1CSc2ccc(C(=O)O)cc2N1	–	11.7µM	–	–	–	–
O=c1[nH]cnc2c1c(-c1ccccc1)cn2-c1cccc(Cl)c1	–	?	–	–	–	–
Cc1cc2c(=O)n(Cc3ccco3)c(SCC(=O)N3CCCc4ccccc43)nc2s1	–	·	–	?	–	?
CC1=C(C#N)C(=O)N(C2CCS(=O)(=O)C2)C(=O)/C1=C\c1ccco1 (stereo not given)	·	–	–	·	–	–
CC1(C)CC(=O)C2=C(C1)Oc1ncn(CCCn3ccnc3)c(=N)c1C2c1ccccc1 (stereo not given)	–	?	–	?	–	?
COc1ccc(NC(=O)Nc2c(SC)nsc2SC)cc1	–	?	–	–	·	–
O=C(NNC(=O)c1ccccc1OCc1ccc(F)cc1)c1ccccc1O	–	8.3µM	–	6.3µM	–	?
Cc1cc(=O)[nH]c(N/N=C/c2cc(C)n(-c3ccccc3)c2C)n1	–	?	–	?	–	?
COc1ccc(NC(=O)/C(Cl)=C(/Cl)S(=O)(=O)Cc2ccc(C)cc2)cn1	–	?	–	2.5µM	–	·
O=C(O)C1CCC(N2C(=O)c3cccc([N+](=O)[O-])c3C2=O)CC1 (stereo not given)	–	–	–	–	–	–
Cc1c2c(n3c(nc4ccccc43)c1C#N)N(c1ccccc1)CC2	·	0.657µM	–	–	–	2.08µM
Cc1ccc2nc(-c3cccc(Br)c3)cc(C(=O)NC3CC3)c2c1	–	?	–	–	–	4.7µM
Cc1cc(C(C)(C)C)cc(C)c1Cn1c2[n+](c3ccc(C(F)(F)F)cc31)CCCCC2	–	?	–	7.08µM	–	3.29µM

Bioassay records from PubChem.
